# High-throughput results deposited in PubChem BioAssay by Sanford-Burnham Center for Chemical Genomics.
# Sampled rows, rich in hits. Any-hit rate of the full collection: about 3%.
# SENP6 inh = SENP6 protease inhibitors, primary screen, biochemical, luminescence, uHTS; Sentrin-specific protease 6 (Homo sapiens), Q9GZR1; AID 2599, 2010; inhibition, % at 10 µM; Recombinant SENP6 catalytic domain, aminoluciferin luminescence; 1.8% of 330,000 active;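 active = inhibition above about 50% at the single tested dose, limit read from the data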
# SENP8 block-1 = SENP8 protease inhibitors, primary screen, biochemical, luminescence. purified SENP8, Z-RLRGG-aminoluciferin cleavage. inhibition, % at 10 µM. 1.2% of 330,000 active. AID 2540, 2010; in the data active = inhibition above about 50%
# Target sequence (Q96LD8 whole entry, looked up): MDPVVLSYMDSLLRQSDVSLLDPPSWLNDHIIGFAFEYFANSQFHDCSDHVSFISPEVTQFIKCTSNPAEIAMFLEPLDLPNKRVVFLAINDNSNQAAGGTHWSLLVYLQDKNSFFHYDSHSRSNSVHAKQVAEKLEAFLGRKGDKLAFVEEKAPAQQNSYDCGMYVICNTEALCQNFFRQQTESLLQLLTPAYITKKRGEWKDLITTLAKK
# SENP7 block = SENP7 protease inhibitors, primary screen, biochemical, luminescence, uHTS; inhibition, % at 5 µM; AID 434973, 2010; Sentrin-specific protease 7 (Homo sapiens), Q9BQF6; recombinant SENP7, Z-RLRGG-aminoluciferin luminescence, 40 min; 1.5% of 330,000 active;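 active = inhibition above about 50% at the single test dose, limit read from the data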
# Target sequence (Q9BQF6 706-1050 limits assumed): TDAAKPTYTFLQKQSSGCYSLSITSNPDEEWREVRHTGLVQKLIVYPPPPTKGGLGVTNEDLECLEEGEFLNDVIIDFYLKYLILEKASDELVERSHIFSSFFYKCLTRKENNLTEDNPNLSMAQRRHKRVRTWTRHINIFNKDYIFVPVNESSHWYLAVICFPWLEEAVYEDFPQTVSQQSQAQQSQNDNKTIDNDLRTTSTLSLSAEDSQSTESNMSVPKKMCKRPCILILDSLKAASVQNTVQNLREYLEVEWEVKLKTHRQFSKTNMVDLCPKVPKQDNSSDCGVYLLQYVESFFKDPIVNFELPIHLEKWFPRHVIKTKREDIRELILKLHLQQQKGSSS
# PPC-1+TRAIL kill = compounds killing PPC-1 cancer cells with TRAIL present, primary screen, TRAIL potentiator project, ATPLite luminescence, uHTS | 0.41% of 220,000 active | cell killing (% activity), % at 4 µM or 5 µM | AID 1443, 2008 | PPC-1 cells + TRAIL, ATPLite viability luminescence;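 active = cell killing above 50% in the first pass at 4 µM, then a duplicate retest at 5 µM averaging 50% or more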
# SENP8 block-2 = human SENP8 protease inhibitors, primary screen, biochemical, fluorescence, Nedd8 protein substrate, uHTS | Sentrin-specific protease 8 (Homo sapiens), Q96LD8 | recombinant SENP8 | inhibition, % at 20 µM | 0.64% of 360,000 active | AID 602440, 2012; in the data active = inhibition mostly above about 40%, no sharp cut-off; inactive = mostly below about 27%
# TRAIL sens C8 = viability loss with TRAIL in NB7+C8 cells, primary screen, TRAIL sensitizer project, cell-based, ATPlite luminescence. AID 624354, 2012. 1% of 360,000 active. inhibition (viability loss, TRAIL sensitization), % at 10 µM;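 active = compounds causing at least 50% loss of cell viability in the single-dose screen, relative to plate controls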
# SENP8 conf = human SENP8 protease inhibitors, confirmation, biochemical, Nedd8 protein substrate, single concentration; shares compounds with SENP8 block-2; purified SENP8, Nedd8-AMC/pro-Nedd8 cleavage fluorescence, 30 min; inhibition, % at 25 µM; 15% of 1,400 active; in the data active = inhibition mostly above about 39%, no sharp cut-off; inactive = mostly below about 34%
# A number is an active result; . = inactive; / = no result shown.
SMILES,SENP6 inh,SENP8 block-1,SENP7 block,PPC-1+TRAIL kill,SENP8 block-2,TRAIL sens C8,SENP8 conf
Cc1cccc(CSc2nc3c(c(-c4cccs4)c2C#N)CN(C)CC3)c1,.,.,.,.,39.5,.,.
O=C(Cc1ccccc1)Nc1ncnc2c1C(c1ccccc1)c1c(ccc3ccccc13)O2 (stereo unspecified),.,.,.,/,.,.,/
CS(=O)(=O)c1ccc(-c2csc(-c3cccnc3)n2)cc1,.,.,.,/,.,.,/
COc1ccc(-n2ncc3c(N4CCN(c5cccc(C)c5C)CC4)ncnc32)cc1,.,.,.,/,.,.,/
O=C(N/N=C/c1ccccc1)c1ccco1,.,.,.,.,.,.,/
N#CC1=C(N)Oc2n[nH]c(-c3cccs3)c2C1c1cccs1 (stereo unspecified),.,.,.,.,59.4,.,.
O=C1CC(N2CCOCC2)=NN1c1ccc([N+](=O)[O-])cc1,.,.,.,.,76.3,.,45.9
Cc1nc(Nc2ccccc2)sc1C(=O)c1ccc(F)cc1,.,.,.,/,.,.,/
Cc1cccc(Nc2nc(N3CCN(C)CC3)nc(N)c2[N+](=O)[O-])c1,.,.,.,.,40.5,.,.
CNC(=O)COC(=O)c1ccccc1C(=O)c1ccc(Cl)c([N+](=O)[O-])c1,/,/,/,.,.,.,/
CC(=O)c1cccc(NC(=O)COC(=O)c2ccc3c(c2)OCCO3)c1,.,.,.,.,41.5,.,.
CCOC(=O)c1ccc(S(=O)(=O)N2CCN(CC(O)COc3cccc(C(C)=O)c3)CC2)cc1 (stereo unspecified),/,/,/,/,.,.,/
Cc1ccc(S(=O)(=O)Cc2ccc(C(=O)OCc3ccccc3)cc2)cc1,.,.,.,.,.,.,/
COc1ccc(C2CC(c3cccs3)=NN2C(=O)c2ccccc2)cc1OC (stereo unspecified),.,.,.,/,.,.,/
Cc1ccc(-c2nnc(-c3ccncc3)n2-c2ccc(C)cc2)cc1,.,.,.,.,61.9,.,.
COC(=O)[C@]1(C)N[C@H](CN(C)C(C)=O)[C@@H]2C(=O)N(Cc3ccccc3)C(=O)[C@@H]21,.,.,.,/,.,.,/
CN(C)c1ccc(Cl)c(NC(N)=S)c1,/,/,/,/,.,.,/
O=c1[nH]c(CN2CCN(c3ccccn3)CC2)nc2c(Br)cc(Br)cc12,.,.,.,.,44.4,.,.
Cc1cc(C)nc(NC(=NCCc2c[nH]c3ccccc23)NC(=O)C(C)(C)C)n1,.,.,.,.,46.4,.,.
Cc1[nH][nH]c(=O)c1C(c1ccc(O)c(Br)c1)c1c(C)[nH][nH]c1=O,.,.,.,/,.,.,/
CNc1ccc(/C=C/C(=O)c2cccc3ccccc23)cc1[N+](=O)[O-],.,.,.,.,47.0,.,.
CC(C)(C)C(=O)NCCCc1nc2ccccc2n1CCCOc1ccc(Cl)cc1,.,.,.,.,41.1,.,.
O=C1CCC2(CC1)NC(=O)N(c1ccccc1)N2,.,.,.,.,36.7,.,.
CSc1nsc(NN)n1,/,/,/,/,.,.,/
Cc1nc(N/N=C/c2ccc(Br)cc2)cc(N2CCOCC2)n1,.,.,.,/,.,.,/
SMILES,SENP6 inh,SENP8 block-1,SENP7 block,PPC-1+TRAIL kill,SENP8 block-2,TRAIL sens C8,SENP8 conf
CC(c1c(O)c2ccccc2[nH]c1=O)C1(C)CCC(O)C(C)(C)O1 (stereo unspecified),.,.,.,.,44.4,.,.
COc1ccc(S(=O)(=O)N2CCCCC2)cc1NC(=O)C1CC1C (stereo unspecified),.,.,.,/,.,.,/
CC(/C=C/C(=O)c1ccc(C)cc1)=C\c1ccccc1,.,.,.,.,46.2,.,.
Nc1c(Br)cc2c(c1Br)C(O)c1ccccc1-2 (stereo unspecified),/,/,/,/,.,.,/
COCCNC(=S)NN=C1CCCCC1,.,.,.,.,46.2,.,.
O=C(CSc1nc2cc(Cl)ccc2s1)NCc1ccc2c(c1)OCO2,.,.,.,.,44.5,.,.
Cc1ccc(C2NNC(=O)C2NC(=O)c2ccccc2)cc1 (stereo unspecified),.,.,.,.,64.0,.,.
COc1ccccc1C1c2ccc3ccccc3c2Oc2ncn(CCN(C)C)c(=N)c21 (stereo unspecified),.,.,.,/,.,.,/
Cc1[nH][nH]c(=O)c1C(c1c(C)[nH][nH]c1=O)c1cn(Cc2ccccc2Cl)c2ccccc12,/,/,/,.,79.1,.,73.3
O=[N+]([O-])c1ccc(Nc2ccccc2)c2nonc12,.,.,.,/,49.2,.,.
C/C(=N\Nc1ccc(S(=O)(=O)Nc2ccccc2)cc1[N+](=O)[O-])c1ccc(N2CCOCC2)cc1,.,.,.,.,43.8,.,.
CCOC(=O)c1[nH]c2cc(OC)c(OC)cc2c1N,.,.,.,.,.,.,/
COCCN(Cc1nc2ccccc2c(=O)[nH]1)C(=O)COc1c(C)cc(Cl)cc1C,.,.,.,/,.,.,/
Cc1ccc(SCc2nc(-c3ccccn3)no2)cc1,.,.,.,.,.,.,/
NS(=O)(=O)c1ccc(NC(=O)Nc2ccccc2)cc1,.,.,.,.,.,.,/
Cc1cc(C)n(C(CC(=O)N2CCc3ccccc3C2)C(=O)O)n1 (stereo unspecified),.,.,.,.,43.7,.,.
CCOc1ccc(Nc2nc(N)c([N+](=O)[O-])c(N3CCN(C)CC3)n2)cc1,.,.,.,/,47.1,.,.
CCS(=O)(=O)N1CCC(C(=O)N2CCc3ccccc3C2)CC1,.,.,.,.,44.1,.,76.7
COc1ccc(C2CC(=O)c3c(O)cc(O)cc3O2)cc1O (stereo unspecified),/,/,/,/,41.0,.,.
O=[N+]([O-])c1ccc(CS(=O)(=O)c2ncn[nH]2)cc1,.,.,.,/,.,.,/
Cc1cc(C)n(-c2ccc(C(=O)OCC(=O)Nc3ccc(S(=O)(=O)N4CCCCC4)cc3)cc2)n1,.,.,.,.,47.7,.,.
CC(=O)Nc1ccc(NC(=O)C(NS(=O)(=O)c2cccc3nsnc23)C(C)C)cc1 (stereo unspecified),.,.,.,/,.,.,/
CCCc1cc(=O)[nH]c2nnc(SCC(=O)Nc3cccc(NC(C)=O)c3)n12,.,.,.,/,.,.,/
O=C(CC(c1ccccc1)c1ccccc1)NCc1cccnc1,.,.,.,.,40.6,.,.
CCN1CCC(O)(C(C(=O)OC)c2ccccc2)CC1 (stereo unspecified),/,/,/,/,.,.,/
